Out of some 87,000 compounds screened, about 360 (0.41%) were called active. Rule as the data show it: active = cytotoxicity above about 50%; inactive = the rest. The full list was thinned out, with actives kept by preference.

We go through 104 compounds from PubChem BioAssay AID620 (Sanford-Burnham Center for Chemical Genomics, 2007).

A short description of the assay: cytotoxicity in HT1080 fibrosarcoma cells, cell-based, fluorescence readout (AID 620).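 Also: cells exposed to compound overnight then 4 h with Alamar Blue; 0% = vehicle DMSO and 100% = killing control.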 As to conditions: HT1080 viability, at 10 µM, active compounds read high.
As to `Cc1cccc(N2CCN(C(=O)c3ccc(Cl)c(S(=O)(=O)NCc4ccco4)c3)CC2)c1C`, the cytotoxicity is 26.2% (inactive).
Regarding `CCC(=O)NCC(c1cccs1)N1CCOCC1` (centres undefined), the cytotoxicity was -3.1% (inactive).
The same measure for `CC(=O)NC1=NN(C(C)=O)C2(CCCCC2)S1`: 0.7% (inactive).
Regarding `CC1=C(C(=O)OCc2ccccc2)C(c2ccco2)C2=C(CC(C)(C)CC2=O)N1` (centres undefined), the cytotoxicity is -6.1% (inactive).
The result for `CCOCCCNC(=O)C1CCN(S(=O)(=O)N2CCCCC2)CC1` reads 1.1% (inactive).
The same measure for `COc1ccc(S(=O)(=O)Nc2cc3c(C(C)=O)c(C)oc3c3ccccc23)cc1`: 62.6% (active).
Take `Fc1ccc(C2C3=C(Nc4ncnn42)c2ccccc2OC3c2ccncc2)cc1` (centres undefined): the cytotoxicity was 14.5% (inactive).
In the case of `O=C(NCc1csc(-c2ccccc2)n1)c1ccco1`, the cytotoxicity was -1.4% (inactive).
The result for `COc1ccc(C(=O)Nc2nnc(C(F)(F)F)s2)cc1` reads 66.8% (active); that for `CCCCS(=O)(=O)/C=C\C1C2C=CC(C2)C1S(=O)(=O)CCCC` (centres undefined), -14.4% (inactive).
The same measure for `CCOCCCn1c(SCC(=O)Nc2ccc(C(N)=O)cc2)nc2ccccc2c1=O`: -6% (inactive); for `COc1cc(C(=O)Nc2nc3ccccc3[nH]2)cc(OC)c1OC`: -3.2% (inactive); for `O=C(NCc1ccco1)C1CCC(CNS(=O)(=O)c2cccc3cccnc23)CC1` (centres undefined): -8.6% (inactive).
The result for `COc1cc(NC(=O)c2nccnc2C(=O)O)cc(OC)c1` reads -8% (inactive).
On to `COc1cc(CNc2ccc3c(c2)CCC3)cc(OC)c1O`, for which the cytotoxicity is -2.4% (inactive).
The result for `N#CC1=C(N)Oc2c(ccc3ccccc23)C1c1cccs1` (centres undefined) reads 65.3% (active).
The result for `COC(=O)Cn1nc(-c2ccccc2)c2ccccc2c1=O` reads 5.9% (inactive).
The same measure for `COc1cccc(-n2c(Cc3cc(=O)[nH]c(=O)[nH]3)nnc2SCC(=O)N2CCCC2)c1`: 3.9% (inactive).
With `COc1ccc(CCN(C)C(=O)N2CCOCC2)cc1OC`, the cytotoxicity was -5.8% (inactive).
The result for `COc1ccc2cc(C(c3nnnn3Cc3ccccc3)N3CCCCCC3)c(=O)[nH]c2c1` (centres undefined) reads 17.3% (inactive).
The result for `CC(C)(C)N1CC(c2nc3ccccc3n2Cc2ccccc2)CC1=O` (centres undefined) reads -14.8% (inactive); that for `COCCCNC(=O)c1cccc(C(=O)NCCCOC)c1`, 0.6% (inactive); that for `Cc1nn(Cc2n[nH]c(=S)n2Cc2ccccc2)c(C)c1Cl`, -7% (inactive).
The same measure for `Cc1occc1C(=O)Nc1ccc2c(c1)CCC2`: 12.8% (inactive); for `O=C(NCc1ccncc1)Nc1ccc(F)cc1`: 14.7% (inactive).
`O=C(Cc1cn2ccsc2n1)OCc1nc2ccccc2s1`: the cytotoxicity is -1.1% (inactive).
The result for `COc1ccc(C2CC(=O)N3C(=C2C#N)SCC3(O)c2ccccc2)cc1` (centres undefined) reads 5.5% (inactive).
On to `N#CC1=C(c2ccccc2)N=P(N2CCOCC2)(N2CCOCC2)N=C1N1CCOCC1`, for which the cytotoxicity was -10.4% (inactive).
The same measure for `CCn1cc(C(=O)NCc2cccs2)c(=O)c2ccc(C)nc21`: -4% (inactive); for `CCCCCCCCCCCCCCCC(O)C(N)CO` (centres undefined): 58.2% (active); for `CCc1nnc(NC(=O)CSc2nccn2-c2cccc(C)c2C)s1`: -9.5% (inactive).
For `Cc1ccc(NC(=O)CN2CC(C)SC2=NC2CCCCC2)cc1` (centres undefined), the cytotoxicity was 87% (active).
As to `Cc1ccc2[nH]c(=O)c(-c3nc4ccccn4c3NCc3ccco3)cc2c1`, the cytotoxicity is -4.4% (inactive).
As for `Cc1ccc(NC(=O)C2(N(CC(C)C)C(=O)Cn3nnnc3N)CCCCC2)cc1`, the cytotoxicity is 3% (inactive).
In the case of `O=C(C1c2ccccc2Oc2ccccc21)N1CCN(c2ccc(Cl)cc2)CC1`, the cytotoxicity was -1.1% (inactive).
The result for `CN(C(=O)c1cc2n(n1)C(C(F)(F)F)CC(c1ccco1)N2)c1ccc(OC(F)(F)F)cc1` (centres undefined) reads -1.6% (inactive).
The result for `Cc1cc(C)c(S(=O)(=O)NCC2CCC(C(=O)NCCCN3CCOCC3)CC2)c(C)c1` (centres undefined) reads 2.9% (inactive); that for `Cc1ccccc1-c1nc(CN2CCCC(C(=O)NCc3cccnc3)C2)c(C)o1` (centres undefined), -7.7% (inactive).
The same measure for `COc1cccc(-c2nnc3n2N=C(c2cc(OC)ccc2OC)CS3)c1`: 5.5% (inactive); for `COc1cccc(-c2nnc(SCC(N)=O)n2-c2ccc(Cl)cc2)c1`: -0.4% (inactive); for `COc1cccc2c1C(=O)c1c(O)c3c(c(O)c1C2=O)C[C@@](O)(C(=O)CO)C[C@@H]3O[C@H]1C[C@H](N)[C@H](O)[C@H](C)O1`: 53.8% (active).
Turning to `CCOC(=O)c1c(C)[nH]c(C(=O)OCC(=O)Nc2cc(C)ccc2OC)c1C`, the cytotoxicity was -1.2% (inactive).
The same measure for `CCOC(=O)Cn1c(=O)oc2cc(S(=O)(=O)N3CCN(c4ccccn4)CC3)ccc21`: -4.7% (inactive).
Take `Cc1cccc2cc(C#N)c(SCC(=O)N3CCC(C)CC3)nc12`: the cytotoxicity is -4.3% (inactive).
As to `COc1ccc(-n2nnnc2-c2cccnc2)cc1`, the cytotoxicity was -4.2% (inactive).
For the compound `Cc1ccc(S(=O)(=O)N(C)c2ccc(OCC(=O)OCc3c(C)noc3C)cc2)cc1`, the cytotoxicity is 11.5% (inactive).
For `Oc1cccc2ccc(Nc3ccccn3)nc12`, the cytotoxicity was 60.9% (active).
The same measure for `CN1C(=O)c2ccc(S(=O)(=O)c3ccc(C(=O)O)cc3)cc2C1=O`: 3.3% (inactive); for `CCOc1ccccc1C(=O)N1CCOCC1`: -16.5% (inactive); for `CCOC(=O)CSc1nc(-c2ccccc2)cc(C(F)(F)F)n1`: -7.2% (inactive).
For `COc1cc(CNc2ccc(C)c(C)c2)cc(OC)c1OC`, the cytotoxicity was 54.5% (active).
With `COc1cc(C2=NOC(C(=O)NCc3cccs3)C2)cc(OC)c1OC` (centres undefined), the cytotoxicity was 58.1% (active).
The same measure for `O=C(Nc1ccc(N2CCOCC2)c(Cl)c1)c1ccc(Br)o1`: 51.4% (active); for `O=C(OCn1ncc(Br)c(Br)c1=O)c1ccccc1Cl`: 40% (inactive); for `C=Cn1c(C(=O)O)cc(CC)c1-c1ccccc1`: -2.7% (inactive).
For `CC(C)Cn1c(N)c(S(=O)(=O)c2cccs2)c2nc3ccccc3nc21`, the cytotoxicity was 30.5% (inactive).
As to `CCOc1cc(/C=N/n2cnnc2)ccc1O`, the cytotoxicity is -5% (inactive).
Turning to `Cc1ccc(C(=O)c2c(C)oc3c2C(=O)C(=O)c2ccccc2-3)cc1`, the cytotoxicity was -5.2% (inactive).
For `COC(=O)CCS(=O)(=O)c1nc(-c2ccccc2)cc(C(F)(F)F)n1`, the cytotoxicity is 2.4% (inactive).
The result for `Cc1noc(C)c1S(=O)(=O)N1CCCC(C(=O)NCc2ccccn2)C1` (centres undefined) reads 3.9% (inactive); that for `O=C1C2CC=C(Cl)CC2C(=O)N1c1ncn[nH]1` (centres undefined), -1.3% (inactive); that for `CC(=O)Cc1nsc(NC(=O)C2Cc3ccccc3C(=O)O2)n1` (centres undefined), -9.2% (inactive).
On to `CCn1cnc2cc(NCc3nc4ccccc4n3C)ccc21`, for which the cytotoxicity is 1.7% (inactive).
For the compound `Clc1ccc(C2C3=C(Nc4ncnn42)c2ccccc2CC3)cc1` (centres undefined), the cytotoxicity is -2.4% (inactive).
`COc1ccc(N(CC(=O)Nc2cc(C)ccc2OC)S(=O)(=O)c2c(C)noc2C)cc1`: the cytotoxicity was -2.6% (inactive).
The same measure for `C(=C\c1ccccc1)/CSc1nnc(-c2ccccc2)n1Cc1ccco1`: 53.5% (active); for `CC(C)CCOc1ccc(C(=O)O)cc1`: -1.4% (inactive); for `CCC1=C(C)N(CCCC(=O)O)C(=O)NC1c1cccc(Cl)c1Cl` (centres undefined): -11.7% (inactive).
The result for `CC1=CC(C)(C)N(C(=O)CSc2nccn2C)c2cc(C)ccc21` reads -6.8% (inactive).
On to `CC(=O)NC1=NN(C(C)=O)C(C)(c2cccs2)S1` (centres undefined), for which the cytotoxicity is 65.3% (active).
The result for `CC(C)Oc1ccccc1C1CC(=O)Nc2cc3c(cc21)OCCO3` (centres undefined) reads 70.5% (active); that for `CCOc1ccc2nc(SCC)[nH]c2c1`, 15.4% (inactive).
Consider `COc1ccc(OC)c(NC(=O)CN(c2ccc(C)cc2)S(=O)(=O)c2c(C)noc2C)c1`, for which the cytotoxicity is 2.3% (inactive).
The result for `CCOc1ccc(NC(=O)c2cc3cc4ccc(OC)cc4nc3o2)cc1` reads -4.9% (inactive); that for `CCn1c(-c2ccco2)nc2ccccc21`, 6.1% (inactive); that for `CN(C)c1ncc(C2=C(Cl)C(=O)C(N3CCCC3)=C(Cl)C2=O)s1`, 16.7% (inactive).
The same measure for `Cc1cc(C)nc(N2CCN(c3nc(C)nc4c3oc3ccccc34)CC2)n1`: -3.6% (inactive); for `Cc1ccc(NC(=O)CN(C)c2ccc(S(=O)(=O)N3CCN(C)CC3)cn2)cc1`: -4.8% (inactive); for `CCC(=O)N1CCN(c2ccc(NC(=O)c3cc4ccccc4o3)cc2)CC1`: 1.3% (inactive).
The result for `O=C(Nc1ccccc1)N1CCCC2CCCCC21` (centres undefined) reads 6.5% (inactive); that for `CSc1nccc(-c2nn(-c3ccc(C)cc3)ccc2=O)n1`, 56.4% (active); that for `c1ccc2c(c1)c1c3n2CCNC3CCC1` (centres undefined), -2.4% (inactive).
Regarding `Cc1cc(F)c(F)c(C(=O)N2CCN(C)CC2)c1Cl`, the cytotoxicity is 6.8% (inactive).
As for `CCOc1ccc(S(=O)(=O)N2CCN(C)CC2)c(C)c1C`, the cytotoxicity was 11.2% (inactive).
The same measure for `CC(=O)N1c2ccccc2N(Cc2ccc(C)cc2C)C(=O)C1(C)C`: 52.2% (active); for `CCOc1ccc(OCC)c(NC(=O)CN(C)S(=O)(=O)c2cnc[nH]2)c1`: 11.3% (inactive).
The same measure for `CC(C(=O)Oc1ccc2c(c1)OCO2)N1C(=O)c2ccccc2C1=O` (centres undefined): 3.4% (inactive).
For `COc1cc(C2C(C#N)=C(N)Oc3cc(N(C)C)ccc32)cc2c1OCO2` (centres undefined), the cytotoxicity is 63.3% (active).
The same measure for `CO/N=C/C(=N\Nc1ccc(C)cc1)C(=O)c1ccc(OC)cc1`: 53.7% (active); for `C=CCN=C(NC#N)SCCc1ccccc1`: -4.6% (inactive); for `CC(=O)N1C(=O)C2(C(C#N)=C(N)Oc3n[nH]c(-c4ccccn4)c32)c2ccccc21` (centres undefined): 6.9% (inactive).
Consider `O=C(C1CC1)N1CCN=C1SCc1ccccc1`, for which the cytotoxicity was -4.5% (inactive).
Take `CC1CCCN(S(=O)(=O)c2ccc(NC(=O)CN3CCN(C)CC3)cc2)C1` (centres undefined): the cytotoxicity is -6.1% (inactive).
The result for `CCN(CC)C(=O)CSc1nc2sc(C)c(C)c2c(=O)[nH]1` reads -6.3% (inactive).
The same measure for `N#CC1=C(N)Oc2c(ccc3cccnc23)C1c1cccnc1` (centres undefined): 39.8% (inactive); for `CCc1c(C)nc2ncnn2c1NCCc1ccc(OC)cc1`: 61.9% (active); for `Cc1onc(-c2c(F)cccc2Cl)c1C(=O)OCn1nnc2ccccc2c1=O`: -0.3% (inactive).
Take `CCNc1nc(NCC)nc(N2CC(=O)N(CC(=O)OCC)C2=N)n1`: the cytotoxicity is 4.9% (inactive).
The same measure for `O=C(Nc1ccc(N2CCOCC2)c(Cl)c1)c1cccc(F)c1`: 22.9% (inactive).
The same measure for `COc1cc(C2=NOC(C(=O)NCc3ccc(F)cc3)C2)cc(OC)c1OC` (centres undefined): 64.5% (active); for `c1ccc(CSc2ncccn2)cc1`: 4.3% (inactive).
Turning to `O=C(c1ccco1)N1c2ccccc2Sc2ccccc21`, the cytotoxicity was 0.2% (inactive).
The same measure for `CC(=O)n1cc(Nc2ccccc2C(=O)O)c2ccccc21`: 0.2% (inactive).
Consider `CCOC(=O)c1ccccc1Nc1cn(C(C)=O)c2ccccc12`, for which the cytotoxicity was 53.7% (active).
